Source: the supplement of paper PMC11732987, “Enantioselective OTUD7B fragment discovery through chemoproteomics screening and high-throughput optimisation” (Communications Chemistry, 2025)

What was measured:
Test in all cases: log2 ratio of Biotin-Ahx-Ub-VS probe labelling (fragment/DMSO); higher = less target engagement (more negative = stronger competition), active = hit call of the paper (q ≤ 0.05, log2 ratio ≤ -1)
Conditions in all cases: compound concentration: 200 uM; treatment time: 3 h
[1] = target: T1, USP42 (UniProt Q9H9J4)
T1 sequence (whole entry): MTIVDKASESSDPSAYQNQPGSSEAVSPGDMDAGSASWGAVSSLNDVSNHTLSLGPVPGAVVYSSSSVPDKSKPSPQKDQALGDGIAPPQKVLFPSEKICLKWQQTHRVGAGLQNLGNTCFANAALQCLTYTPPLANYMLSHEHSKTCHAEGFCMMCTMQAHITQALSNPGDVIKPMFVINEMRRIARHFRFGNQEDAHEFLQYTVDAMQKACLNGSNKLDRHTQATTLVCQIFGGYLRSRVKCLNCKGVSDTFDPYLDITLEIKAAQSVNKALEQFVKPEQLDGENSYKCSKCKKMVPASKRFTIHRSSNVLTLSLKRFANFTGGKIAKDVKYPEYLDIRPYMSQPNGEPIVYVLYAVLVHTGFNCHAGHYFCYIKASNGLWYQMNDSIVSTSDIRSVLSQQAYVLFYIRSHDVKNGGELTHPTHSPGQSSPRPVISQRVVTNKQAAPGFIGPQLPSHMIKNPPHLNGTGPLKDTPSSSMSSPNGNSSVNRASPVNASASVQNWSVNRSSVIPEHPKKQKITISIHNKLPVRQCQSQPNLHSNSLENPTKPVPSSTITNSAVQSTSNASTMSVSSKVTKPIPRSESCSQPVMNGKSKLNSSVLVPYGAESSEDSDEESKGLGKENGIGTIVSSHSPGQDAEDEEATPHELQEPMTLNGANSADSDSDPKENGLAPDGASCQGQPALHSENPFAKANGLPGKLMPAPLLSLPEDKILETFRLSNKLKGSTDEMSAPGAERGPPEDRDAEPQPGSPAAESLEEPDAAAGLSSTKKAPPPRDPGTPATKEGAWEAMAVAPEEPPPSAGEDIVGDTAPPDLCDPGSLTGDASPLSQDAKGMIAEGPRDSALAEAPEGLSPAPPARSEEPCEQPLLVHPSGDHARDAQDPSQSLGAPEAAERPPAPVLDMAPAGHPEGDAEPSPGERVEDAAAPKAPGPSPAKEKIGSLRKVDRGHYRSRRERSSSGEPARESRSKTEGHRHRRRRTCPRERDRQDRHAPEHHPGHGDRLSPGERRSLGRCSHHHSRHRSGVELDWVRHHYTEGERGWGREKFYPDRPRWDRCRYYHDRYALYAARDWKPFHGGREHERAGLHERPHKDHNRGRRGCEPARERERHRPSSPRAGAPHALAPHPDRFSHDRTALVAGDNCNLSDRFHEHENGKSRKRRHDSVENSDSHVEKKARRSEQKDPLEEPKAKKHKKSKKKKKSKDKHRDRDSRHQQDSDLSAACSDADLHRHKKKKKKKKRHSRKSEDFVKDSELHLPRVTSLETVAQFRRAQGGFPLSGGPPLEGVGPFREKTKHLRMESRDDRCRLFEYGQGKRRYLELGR
Summary of the method: (§1)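 Average log2 ratios of fragment over vehicle were obtained by unpaired t-test from global-median-normalised Spectronaut label-free quantities. Proteins with ≥2 unique peptides were included. HEK293T lysate (495 µg per sample) was treated in triplicate with fragment at 200 µM or vehicle for 3 h, then with Biotin-Ahx-Ub-VS at 0.5 µM final for 1 h, and labelled DUBs were NeutrAvidin-enriched and run by diaPASEF LC-MS/MS.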

[2] = target: USP46 (UniProt P62068)
Summary of the method: as §1

[3] = target: T2, USP47 (UniProt Q96K76)
T2 sequence (whole entry): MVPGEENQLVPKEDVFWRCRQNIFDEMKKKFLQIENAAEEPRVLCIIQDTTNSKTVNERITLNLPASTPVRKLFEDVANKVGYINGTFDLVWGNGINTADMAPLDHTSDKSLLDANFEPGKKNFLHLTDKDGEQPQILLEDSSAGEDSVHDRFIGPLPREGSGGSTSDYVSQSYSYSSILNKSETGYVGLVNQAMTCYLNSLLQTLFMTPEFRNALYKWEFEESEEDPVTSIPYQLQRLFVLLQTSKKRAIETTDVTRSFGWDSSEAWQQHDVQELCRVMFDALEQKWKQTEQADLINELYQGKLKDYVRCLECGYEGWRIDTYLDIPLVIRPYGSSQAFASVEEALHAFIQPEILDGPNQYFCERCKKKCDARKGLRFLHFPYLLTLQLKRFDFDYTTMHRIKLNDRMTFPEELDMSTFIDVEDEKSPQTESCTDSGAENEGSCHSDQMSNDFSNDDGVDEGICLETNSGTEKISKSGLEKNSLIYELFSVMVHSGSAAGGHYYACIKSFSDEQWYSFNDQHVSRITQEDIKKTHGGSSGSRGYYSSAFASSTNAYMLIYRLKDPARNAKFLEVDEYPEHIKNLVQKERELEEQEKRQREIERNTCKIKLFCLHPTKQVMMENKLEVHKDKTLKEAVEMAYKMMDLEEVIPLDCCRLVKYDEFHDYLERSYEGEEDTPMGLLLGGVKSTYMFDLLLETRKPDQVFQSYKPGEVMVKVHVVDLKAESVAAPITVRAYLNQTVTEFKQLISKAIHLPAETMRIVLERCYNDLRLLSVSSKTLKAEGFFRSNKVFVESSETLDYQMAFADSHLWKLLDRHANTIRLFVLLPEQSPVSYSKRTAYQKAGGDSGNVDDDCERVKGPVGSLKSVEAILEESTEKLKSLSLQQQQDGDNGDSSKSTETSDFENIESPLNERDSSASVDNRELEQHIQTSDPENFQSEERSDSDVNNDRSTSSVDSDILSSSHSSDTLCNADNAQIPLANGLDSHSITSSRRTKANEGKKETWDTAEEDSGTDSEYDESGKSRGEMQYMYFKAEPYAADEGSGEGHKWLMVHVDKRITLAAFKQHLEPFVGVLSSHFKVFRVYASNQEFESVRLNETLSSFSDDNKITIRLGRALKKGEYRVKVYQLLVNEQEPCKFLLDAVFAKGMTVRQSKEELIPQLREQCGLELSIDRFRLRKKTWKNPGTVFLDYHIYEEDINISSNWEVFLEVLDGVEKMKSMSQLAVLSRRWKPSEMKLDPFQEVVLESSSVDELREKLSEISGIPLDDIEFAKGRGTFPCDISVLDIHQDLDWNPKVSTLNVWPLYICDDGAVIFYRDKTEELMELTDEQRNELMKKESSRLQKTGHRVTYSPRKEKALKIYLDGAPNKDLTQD
Summary of the method: as §1

[4] = target: T3, USP48 (UniProt Q86UV5)
T3 sequence (whole entry): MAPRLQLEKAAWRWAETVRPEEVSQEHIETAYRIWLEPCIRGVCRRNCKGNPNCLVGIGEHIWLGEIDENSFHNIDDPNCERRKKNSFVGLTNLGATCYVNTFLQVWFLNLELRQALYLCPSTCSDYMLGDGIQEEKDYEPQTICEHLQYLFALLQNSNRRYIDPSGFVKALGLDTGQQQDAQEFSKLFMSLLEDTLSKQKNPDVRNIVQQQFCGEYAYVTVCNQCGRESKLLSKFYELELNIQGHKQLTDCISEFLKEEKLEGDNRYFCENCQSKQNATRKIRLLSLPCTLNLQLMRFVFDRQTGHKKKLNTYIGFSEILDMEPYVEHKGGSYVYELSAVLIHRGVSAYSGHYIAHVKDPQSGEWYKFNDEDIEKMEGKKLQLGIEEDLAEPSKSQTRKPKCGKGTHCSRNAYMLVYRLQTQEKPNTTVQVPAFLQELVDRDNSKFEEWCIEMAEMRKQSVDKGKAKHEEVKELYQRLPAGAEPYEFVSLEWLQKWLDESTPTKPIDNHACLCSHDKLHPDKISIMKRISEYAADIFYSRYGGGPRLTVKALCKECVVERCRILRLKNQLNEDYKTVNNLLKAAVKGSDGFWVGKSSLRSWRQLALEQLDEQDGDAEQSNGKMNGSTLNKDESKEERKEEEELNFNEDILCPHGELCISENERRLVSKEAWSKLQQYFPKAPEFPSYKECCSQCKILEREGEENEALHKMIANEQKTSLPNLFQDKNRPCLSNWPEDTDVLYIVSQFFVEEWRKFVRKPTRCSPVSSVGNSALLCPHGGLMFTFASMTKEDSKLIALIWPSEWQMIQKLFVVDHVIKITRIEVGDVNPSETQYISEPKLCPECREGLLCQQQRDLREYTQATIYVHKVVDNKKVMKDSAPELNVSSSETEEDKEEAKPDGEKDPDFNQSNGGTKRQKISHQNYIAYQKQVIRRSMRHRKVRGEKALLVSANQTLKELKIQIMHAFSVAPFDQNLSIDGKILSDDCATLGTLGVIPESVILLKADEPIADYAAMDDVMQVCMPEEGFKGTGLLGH
Summary of the method: as §1

[5] = target: T4, USP5 (UniProt P45974)
T4 sequence (whole entry): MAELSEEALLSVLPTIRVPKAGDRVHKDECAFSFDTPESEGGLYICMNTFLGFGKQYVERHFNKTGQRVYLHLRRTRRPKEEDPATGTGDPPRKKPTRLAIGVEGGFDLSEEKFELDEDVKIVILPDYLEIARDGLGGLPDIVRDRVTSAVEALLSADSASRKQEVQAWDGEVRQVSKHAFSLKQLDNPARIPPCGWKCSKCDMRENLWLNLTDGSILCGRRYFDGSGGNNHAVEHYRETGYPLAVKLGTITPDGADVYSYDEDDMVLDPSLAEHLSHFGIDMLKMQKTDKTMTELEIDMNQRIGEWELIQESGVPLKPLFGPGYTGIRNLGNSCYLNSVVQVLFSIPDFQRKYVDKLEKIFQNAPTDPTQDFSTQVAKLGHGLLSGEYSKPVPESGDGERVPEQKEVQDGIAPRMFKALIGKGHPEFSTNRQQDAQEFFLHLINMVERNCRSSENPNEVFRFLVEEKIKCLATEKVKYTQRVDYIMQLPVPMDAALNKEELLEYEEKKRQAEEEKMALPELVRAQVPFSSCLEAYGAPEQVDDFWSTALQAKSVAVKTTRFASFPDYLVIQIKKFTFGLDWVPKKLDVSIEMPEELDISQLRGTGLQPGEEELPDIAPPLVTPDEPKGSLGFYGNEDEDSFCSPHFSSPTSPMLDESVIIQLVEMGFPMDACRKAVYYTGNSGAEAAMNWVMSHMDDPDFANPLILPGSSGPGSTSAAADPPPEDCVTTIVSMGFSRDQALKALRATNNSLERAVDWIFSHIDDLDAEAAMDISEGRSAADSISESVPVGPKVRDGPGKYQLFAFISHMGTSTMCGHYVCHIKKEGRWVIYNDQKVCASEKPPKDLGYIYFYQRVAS
Summary of the method: as §1

[6] = target: USP54 (UniProt Q70EL1)
Summary of the method: as §1

[7] = target: USP7 (UniProt Q93009)
Summary of the method: as §1

[8] = target: T5, USP8 (UniProt P40818)
T5 sequence (whole entry): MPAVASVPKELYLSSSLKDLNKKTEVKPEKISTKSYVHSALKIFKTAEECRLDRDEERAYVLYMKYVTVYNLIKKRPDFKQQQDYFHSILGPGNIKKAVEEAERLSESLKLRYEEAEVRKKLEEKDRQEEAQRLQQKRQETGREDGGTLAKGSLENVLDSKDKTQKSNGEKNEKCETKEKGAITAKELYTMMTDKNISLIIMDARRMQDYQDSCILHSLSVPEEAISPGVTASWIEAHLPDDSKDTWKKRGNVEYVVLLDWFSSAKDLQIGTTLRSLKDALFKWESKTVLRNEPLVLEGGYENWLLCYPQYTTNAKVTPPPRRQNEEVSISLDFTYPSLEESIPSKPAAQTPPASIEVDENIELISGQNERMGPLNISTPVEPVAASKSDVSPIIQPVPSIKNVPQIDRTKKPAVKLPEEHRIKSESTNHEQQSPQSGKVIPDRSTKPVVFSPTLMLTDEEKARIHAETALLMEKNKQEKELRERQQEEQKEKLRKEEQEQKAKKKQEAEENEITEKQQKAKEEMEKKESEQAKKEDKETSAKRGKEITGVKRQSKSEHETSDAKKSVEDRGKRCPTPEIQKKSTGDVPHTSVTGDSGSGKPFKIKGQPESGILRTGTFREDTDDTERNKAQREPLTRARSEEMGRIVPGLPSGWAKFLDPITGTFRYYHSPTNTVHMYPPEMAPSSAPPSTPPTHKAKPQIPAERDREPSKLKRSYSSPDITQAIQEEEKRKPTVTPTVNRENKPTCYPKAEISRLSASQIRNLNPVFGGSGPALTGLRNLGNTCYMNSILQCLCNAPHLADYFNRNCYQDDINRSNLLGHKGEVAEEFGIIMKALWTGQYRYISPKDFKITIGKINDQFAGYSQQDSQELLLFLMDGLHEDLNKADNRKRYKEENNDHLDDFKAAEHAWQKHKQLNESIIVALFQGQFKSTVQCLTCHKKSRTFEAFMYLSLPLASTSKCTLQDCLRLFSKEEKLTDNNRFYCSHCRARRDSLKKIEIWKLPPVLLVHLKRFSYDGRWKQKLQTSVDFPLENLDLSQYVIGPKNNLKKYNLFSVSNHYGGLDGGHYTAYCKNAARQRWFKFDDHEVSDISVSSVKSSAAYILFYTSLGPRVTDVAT
Summary of the method: as §1

[9] = target: USP9X (UniProt Q93008)
Summary of the method: as §1

[10] = target: UniProt O00487
Summary of the method: as §1

Measured: log2 ratio of Biotin-Ahx-Ub-VS probe labelling

UniProt O00487, sequence (O00487 whole entry): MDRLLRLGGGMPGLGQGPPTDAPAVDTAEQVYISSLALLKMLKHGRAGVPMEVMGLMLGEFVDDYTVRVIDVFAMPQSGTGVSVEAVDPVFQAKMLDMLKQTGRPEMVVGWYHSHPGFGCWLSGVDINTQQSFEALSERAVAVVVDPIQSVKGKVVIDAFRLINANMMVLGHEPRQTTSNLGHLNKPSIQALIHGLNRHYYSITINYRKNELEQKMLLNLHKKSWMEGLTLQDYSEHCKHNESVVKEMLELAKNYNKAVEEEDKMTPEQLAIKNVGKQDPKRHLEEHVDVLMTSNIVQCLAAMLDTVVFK
USP54, sequence (Q70EL1 whole entry): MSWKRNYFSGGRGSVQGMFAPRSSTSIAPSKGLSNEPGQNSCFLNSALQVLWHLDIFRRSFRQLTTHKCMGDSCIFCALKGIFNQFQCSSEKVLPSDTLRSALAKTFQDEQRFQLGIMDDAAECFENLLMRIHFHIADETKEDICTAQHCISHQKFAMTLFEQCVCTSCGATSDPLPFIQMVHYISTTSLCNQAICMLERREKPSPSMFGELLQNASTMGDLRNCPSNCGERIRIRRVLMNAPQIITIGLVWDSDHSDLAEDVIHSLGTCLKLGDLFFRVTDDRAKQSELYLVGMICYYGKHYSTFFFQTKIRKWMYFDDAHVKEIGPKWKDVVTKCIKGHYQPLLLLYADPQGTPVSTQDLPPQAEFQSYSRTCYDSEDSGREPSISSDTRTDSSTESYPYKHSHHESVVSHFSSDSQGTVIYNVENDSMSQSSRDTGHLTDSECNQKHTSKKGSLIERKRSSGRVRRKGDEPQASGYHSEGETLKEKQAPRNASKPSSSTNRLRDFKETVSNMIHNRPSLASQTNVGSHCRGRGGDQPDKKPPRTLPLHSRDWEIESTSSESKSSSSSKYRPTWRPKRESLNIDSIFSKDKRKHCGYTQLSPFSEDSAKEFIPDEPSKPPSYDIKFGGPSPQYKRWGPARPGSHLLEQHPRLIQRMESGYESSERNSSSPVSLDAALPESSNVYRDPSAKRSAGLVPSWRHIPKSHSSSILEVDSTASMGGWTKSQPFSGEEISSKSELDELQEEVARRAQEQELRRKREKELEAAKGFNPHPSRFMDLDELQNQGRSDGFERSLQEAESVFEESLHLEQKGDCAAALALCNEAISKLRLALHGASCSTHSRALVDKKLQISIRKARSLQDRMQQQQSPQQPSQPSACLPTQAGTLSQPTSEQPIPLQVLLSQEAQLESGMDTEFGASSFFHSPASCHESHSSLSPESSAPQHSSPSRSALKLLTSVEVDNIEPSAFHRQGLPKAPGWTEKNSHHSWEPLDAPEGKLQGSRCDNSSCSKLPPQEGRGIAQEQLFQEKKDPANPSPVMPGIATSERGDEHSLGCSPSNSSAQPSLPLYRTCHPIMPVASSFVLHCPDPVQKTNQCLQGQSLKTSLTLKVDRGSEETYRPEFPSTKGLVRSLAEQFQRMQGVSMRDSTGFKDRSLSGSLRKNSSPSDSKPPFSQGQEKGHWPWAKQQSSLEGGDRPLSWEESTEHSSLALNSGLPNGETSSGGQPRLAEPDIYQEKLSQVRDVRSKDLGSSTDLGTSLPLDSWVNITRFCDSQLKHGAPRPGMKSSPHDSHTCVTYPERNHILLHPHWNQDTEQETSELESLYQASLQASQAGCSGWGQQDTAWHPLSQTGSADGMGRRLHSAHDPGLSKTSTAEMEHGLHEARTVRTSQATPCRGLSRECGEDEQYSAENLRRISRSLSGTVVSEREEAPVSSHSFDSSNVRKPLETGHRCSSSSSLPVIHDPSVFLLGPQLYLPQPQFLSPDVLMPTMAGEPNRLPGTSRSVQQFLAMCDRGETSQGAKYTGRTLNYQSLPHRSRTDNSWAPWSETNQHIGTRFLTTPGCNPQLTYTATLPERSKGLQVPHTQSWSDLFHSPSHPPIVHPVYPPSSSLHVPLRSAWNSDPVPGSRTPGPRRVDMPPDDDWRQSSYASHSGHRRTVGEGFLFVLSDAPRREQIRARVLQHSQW
USP9X, sequence (Q93008 whole entry): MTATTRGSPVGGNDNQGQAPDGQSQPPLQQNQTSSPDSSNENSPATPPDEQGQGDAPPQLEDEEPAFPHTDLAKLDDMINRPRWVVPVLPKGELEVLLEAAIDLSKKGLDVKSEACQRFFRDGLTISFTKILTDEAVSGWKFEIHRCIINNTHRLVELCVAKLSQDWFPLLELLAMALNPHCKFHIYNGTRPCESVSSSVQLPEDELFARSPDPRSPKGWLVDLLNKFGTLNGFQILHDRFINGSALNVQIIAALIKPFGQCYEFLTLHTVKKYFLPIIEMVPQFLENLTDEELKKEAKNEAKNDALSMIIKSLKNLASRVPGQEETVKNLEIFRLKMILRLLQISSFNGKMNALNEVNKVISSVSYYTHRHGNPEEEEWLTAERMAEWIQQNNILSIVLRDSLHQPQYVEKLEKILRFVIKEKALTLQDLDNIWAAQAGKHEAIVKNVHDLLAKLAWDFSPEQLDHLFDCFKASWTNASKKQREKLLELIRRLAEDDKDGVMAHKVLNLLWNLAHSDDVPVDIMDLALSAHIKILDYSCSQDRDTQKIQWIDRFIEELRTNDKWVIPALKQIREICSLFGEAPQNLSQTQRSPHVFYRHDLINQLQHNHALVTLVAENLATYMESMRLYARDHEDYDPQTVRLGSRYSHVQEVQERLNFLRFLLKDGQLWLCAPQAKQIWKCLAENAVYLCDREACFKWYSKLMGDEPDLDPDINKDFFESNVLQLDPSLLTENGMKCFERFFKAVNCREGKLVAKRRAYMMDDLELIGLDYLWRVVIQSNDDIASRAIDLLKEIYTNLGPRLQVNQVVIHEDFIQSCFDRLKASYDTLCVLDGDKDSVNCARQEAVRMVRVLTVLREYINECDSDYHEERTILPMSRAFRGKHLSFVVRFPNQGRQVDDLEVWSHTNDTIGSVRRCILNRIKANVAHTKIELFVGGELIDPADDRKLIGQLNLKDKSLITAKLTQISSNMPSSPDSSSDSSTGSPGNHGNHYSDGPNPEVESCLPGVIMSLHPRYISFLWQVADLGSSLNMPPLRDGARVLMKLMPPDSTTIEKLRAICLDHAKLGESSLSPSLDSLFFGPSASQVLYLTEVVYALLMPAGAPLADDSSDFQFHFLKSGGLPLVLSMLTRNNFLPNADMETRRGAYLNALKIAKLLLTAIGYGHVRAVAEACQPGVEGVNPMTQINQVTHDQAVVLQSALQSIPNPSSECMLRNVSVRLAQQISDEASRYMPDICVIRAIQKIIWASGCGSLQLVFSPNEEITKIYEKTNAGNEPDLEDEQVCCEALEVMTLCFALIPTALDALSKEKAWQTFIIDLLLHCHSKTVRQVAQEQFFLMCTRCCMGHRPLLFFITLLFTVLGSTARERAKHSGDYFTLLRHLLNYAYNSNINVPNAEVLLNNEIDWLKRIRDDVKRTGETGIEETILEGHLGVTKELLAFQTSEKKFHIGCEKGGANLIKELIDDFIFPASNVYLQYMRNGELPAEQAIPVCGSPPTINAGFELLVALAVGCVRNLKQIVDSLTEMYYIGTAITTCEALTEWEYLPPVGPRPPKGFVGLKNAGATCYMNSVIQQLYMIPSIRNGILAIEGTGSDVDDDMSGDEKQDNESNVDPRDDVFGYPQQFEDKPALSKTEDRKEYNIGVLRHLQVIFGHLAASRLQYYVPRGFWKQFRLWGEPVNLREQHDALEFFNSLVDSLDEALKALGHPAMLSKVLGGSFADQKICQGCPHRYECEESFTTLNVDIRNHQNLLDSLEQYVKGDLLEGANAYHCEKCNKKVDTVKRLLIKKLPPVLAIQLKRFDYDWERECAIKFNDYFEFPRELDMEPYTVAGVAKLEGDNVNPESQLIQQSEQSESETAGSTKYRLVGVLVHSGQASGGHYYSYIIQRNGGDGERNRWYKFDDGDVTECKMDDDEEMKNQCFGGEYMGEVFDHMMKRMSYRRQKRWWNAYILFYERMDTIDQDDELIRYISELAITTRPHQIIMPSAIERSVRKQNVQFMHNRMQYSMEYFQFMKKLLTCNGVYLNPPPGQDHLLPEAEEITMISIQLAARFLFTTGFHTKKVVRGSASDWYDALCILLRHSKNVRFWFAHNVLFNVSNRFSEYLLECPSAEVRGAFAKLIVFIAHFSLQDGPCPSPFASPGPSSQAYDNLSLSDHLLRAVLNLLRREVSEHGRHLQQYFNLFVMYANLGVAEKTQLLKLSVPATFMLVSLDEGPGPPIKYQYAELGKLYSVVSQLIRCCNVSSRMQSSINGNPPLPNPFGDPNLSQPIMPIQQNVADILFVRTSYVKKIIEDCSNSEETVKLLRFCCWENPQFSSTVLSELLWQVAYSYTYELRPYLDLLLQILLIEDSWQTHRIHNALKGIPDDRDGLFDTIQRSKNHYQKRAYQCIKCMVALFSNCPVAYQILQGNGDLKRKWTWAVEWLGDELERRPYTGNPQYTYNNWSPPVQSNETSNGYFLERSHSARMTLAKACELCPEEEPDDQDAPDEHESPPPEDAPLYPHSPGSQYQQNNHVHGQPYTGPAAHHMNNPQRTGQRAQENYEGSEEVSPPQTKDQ
USP46, sequence (P62068 whole entry): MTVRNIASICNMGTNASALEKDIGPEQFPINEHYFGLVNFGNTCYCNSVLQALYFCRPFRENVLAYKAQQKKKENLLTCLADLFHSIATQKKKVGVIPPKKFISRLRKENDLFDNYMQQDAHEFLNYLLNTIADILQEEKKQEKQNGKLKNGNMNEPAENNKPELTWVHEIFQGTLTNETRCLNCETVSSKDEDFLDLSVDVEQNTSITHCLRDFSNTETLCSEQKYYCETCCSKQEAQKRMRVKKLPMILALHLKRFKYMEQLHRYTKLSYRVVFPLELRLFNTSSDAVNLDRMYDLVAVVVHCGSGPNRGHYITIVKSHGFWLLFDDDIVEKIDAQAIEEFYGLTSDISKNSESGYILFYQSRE

Cc1cccc2nc(CCNC(=O)CCl)cn12.Cl
inactive: [1] -0.108 | [2] -0.0973 | [3] 0.216 | [4] -0.0534 | [5] -0.101 | [6] 0.94 | [7] -0.308 | [8] -0.222 | [9] -0.455 | [10] -0.163
